Experimental data: publication PMC12431657, “Discovery and mechanistic insights of dibenzoylmethane as a broad spectrum inhibitor of coronavirus” (PLOS Pathogens, 2025)
Read-outs that look alike come from different tables or passages of the source. Among all 3,300 compounds or so, about 95 (3%) showed an effect of 50% or more. The list comes from a sample in which strong results are over-represented; it also holds similar structures and randomly drawn compounds.

Tested on: HCoV-229E
Set-up: species or system Huh-7; HTS, protection from HCoV-229E induced cell death, luminescent cell viability (CellCounting-Lite 2.0), inhibition rate
Conditions: 24 h post infection, 1 h compound pre-incubation, 10 µM, inhibitor

Structure (SMILES) | 229E Inhibition rate [%] | 229E Inhibition rate (229E Inhibition rate, 24 h) [%]
CCC(C)(O)C(=O)O (stereo not shown) [2-Hydroxy-2-methylbutanoic acid] | 0 | –
C[C@@H]1O[C@@H](OC[C@H]2O[C@@H](Oc3c(-c4ccc(OCCO)c(OCCO)c4)oc4cc(OCCO)cc(O)c4c3=O)[C@H](O)[C@@H](O)[C@@H]2O)[C@H](O)[C@H](O)[C@H]1O [Troxerutin] | 50.2 | –
COc1cc(O)c2c(=O)c(O[C@@H]3O[C@H](CO[C@@H]4O[C@@H](C)[C@H](O)[C@@H](O)[C@H]4O)[C@@H](O)[C@H](O)[C@H]3O)c(-c3ccc(OC)c(O)c3)oc2c1 [Ombuoside] | 41.9 | –
C[C@@H]1O[C@@H](OC[C@H]2O[C@@H](Oc3c(-c4ccc(O)cc4)oc4cc(O[C@@H]5O[C@@H](C)[C@H](O)[C@@H](O)[C@H]5O)cc(O)c4c3=O)[C@H](O)[C@@H](O)[C@H]2O)[C@H](O)[C@H](O)[C@H]1O [Robinin] | 8.6 | –
O=C1CCNC(=O)N1 [Dihydrouracil] | 0 | –
COc1c(O)cc2oc3cc4c(c(O)c3c(=O)c2c1CC=C(C)C)CCC(C)(C)O4 [3-Isomangostin] | 11.6 | –
N[C@H](CS)C(=O)O [D-Cysteine] | 6.6 | –
O=C(O)[C@@H](O)[C@H](O)[C@H](O)[C@@H](O)C(=O)O [Mucic acid] | 0 | –
O=C[C@H](O)[C@@H](O)[C@H](O)[C@H](O)C(=O)O [D-Glucuronic acid] | 57.5 | –
O=C[C@H](O)[C@@H](O)[C@@H](O)[C@H](O)C(=O)O [D-Galacturonic acid (hydrate)] | 6.7 | –
CC(C)=CCc1c(O)cc2c(c1O)C(=O)C[C@@H](c1ccc(O)cc1)O2 [(2S)-6-Prenylnaringenin] | 22.5 | –
CC[C@]12C=CCN3CC[C@]4(C(=C(C(=O)OC)C1)Nc1ccccc14)[C@@H]32 [Tabersonine] | 0 | –
O=C(O)CCC(=O)OC[C@@H](NC(=O)C(Cl)Cl)[C@H](O)c1ccc([N+](=O)[O-])cc1 [Chloramphenicol succinate (sodium)] | 54 | –
COC(=O)[C@]1(O)C[C@@H](O)[C@@H](O)[C@H](OC(=O)/C=C/c2ccc(O)c(O)c2)C1 [3-O-Caffeoylquinic acid methyl ester] | 24.2 | –
COc1cc(CCC(=O)O)cc(OC)c1OC [3-(3,4,5-Trimethoxyphenyl)propanoic acid] | 55.1 | –
COc1cc(CCC(=O)O)ccc1O [Dihydroferulic acid] | 28.8 | –
COc1cc(C(=O)O)cc(OC)c1OC [3,4,5-Trimethoxybenzoic acid] | 11.2 | –
C[C@H](CCC(=O)O)[C@H]1CC[C@H]2[C@@H]3[C@H](O)C[C@@H]4CC(=O)CC[C@]4(C)[C@H]3C[C@H](O)[C@]12C [3-Oxocholic acid] | 4.2 | –
CC[C@H](CC[C@@H](C)[C@H]1CC[C@H]2[C@@H]3CC[C@H]4C[C@@H](O)CC[C@]4(C)[C@H]3CC[C@]12C)C(C)C [Stigmastanol] | 12.4 | –

Structure (SMILES) | 229E Inhibition rate [%] | 229E Inhibition rate (229E Inhibition rate, 24 h) [%]
O=c1cc(-c2ccc(O)cc2)oc2cc(O)c([C@@H]3O[C@H](CO)[C@@H](O)[C@H](O)[C@H]3O[C@@H]3OC[C@H](O)[C@H](O)[C@H]3O)c(O)c12 [Isovitexin 2''-O-arabinoside] | 22.1 | –
O=c1cc(-c2ccc(O)cc2)oc2cc(O)c([C@@H]3O[C@H](CO)[C@@H](O)[C@H](O)[C@H]3O[C@@H]3O[C@H](CO)[C@@H](O)[C@H](O)[C@H]3O)c(O)c12 [Meloside A] | 56.2 | –
COc1cc2oc(-c3ccc(O)cc3)cc(=O)c2c(O)c1[C@@H]1O[C@H](CO)[C@@H](O)[C@H](O)[C@H]1O[C@@H]1O[C@H](CO)[C@@H](O)[C@H](O)[C@H]1O [Spinosin] | 16.9 | –
O=c1cc(-c2ccc(O)c(O)c2)oc2c([C@@H]3O[C@H](CO)[C@@H](O)[C@H](O)[C@H]3O)c(O)cc(O)c12 [Orientin] | 55 | –
O=c1cc(-c2ccc(O)cc2)oc2c([C@@H]3O[C@H](CO)[C@@H](O[C@@H]4O[C@H](CO)[C@@H](O)[C@H](O)[C@H]4O)[C@H](O)[C@H]3O)c(O)cc(O)c12 [4”-O-Glucosylvitexin] | 19 | –
O=c1cc(-c2ccc(O)c(O)c2)oc2c([C@@H]3O[C@H](CO)[C@@H](O)[C@H](O)[C@H]3O[C@H]3O[C@@H](CO)[C@@H](O)[C@@H](O)[C@@H]3O)c(O)cc(O)c12 [2"-O-beta-L-galactopyranosylorientin] | 6.8 | –
O=c1cc(-c2ccc(O)c(O)c2)oc2cc(O[C@@H]3O[C@H](CO)[C@@H](O)[C@H](O)[C@H]3O)c(O)c(O)c12 [6-Hydroxyluteolin 7-glucoside] | 5.1 | –
O=c1cc(-c2ccc(O)c(O)c2)oc2cc(O)c([C@@H]3O[C@H](CO)[C@@H](O)[C@H](O)[C@H]3O)c(O)c12 [Isoorientin] | 51.3 | –
O=c1cc(-c2ccc(O)cc2)oc2cc(O)c([C@@H]3O[C@H](CO)[C@@H](O)[C@H](O)[C@H]3O)c(O)c12 [Isovitexin] | 21 | –
O=C(O)[C@H](O)[C@@H](O)C(=O)O [L-Tartaric acid] | – | 17.2
CCOC(=O)CC(C)O (stereo not shown) [Ethyl 3-hydroxybutyrate] | 11.8 | –
CN1c2ccccc2C(=O)N2CCc3c([nH]c4ccccc34)C21 (racemic) [(±)-Evodiamine] | 18.7 | –
CCCCC/C=C/C=C/C(=O)NCC(C)C [Pellitorine] | 14.2 | –
O=C(O)c1ccccc1 [Benzoic acid] | 11.6 | –
O=C(O)c1ccc(C(=O)O)cc1 [Terephthalic acid] | 10.1 | –
O=C(O)c1ccncc1 [Isonicotinic acid] | 55 | –
O=C(O)c1c(O)cccc1O [2,6-Dihydroxybenzoic acid] | 10.3 | –
C=C(CO)C(=O)O[C@H]1CC(=C)[C@@H]2C[C@H](O)C(=C)[C@@H]2[C@H]2OC(=O)C(=C)[C@@H]21 [Cynaropicrin] | 8.5 | –
